Test results from the supplement of paper PMC11732987, “Enantioselective OTUD7B fragment discovery through chemoproteomics screening and high-throughput optimisation” (Communications Chemistry, 2025).

Columns and labels:
Experiment in all cases: log2 ratio of Biotin-Ahx-Ub-VS probe labelling (fragment/DMSO); higher = less target engagement (more negative = stronger competition), active = hit call of the paper (q ≤ 0.05, log2 ratio ≤ -1)
Details in all cases: compound concentration: 200 uM; treatment time: 3 h
[1] = molecular target: T1, USP42 (UniProt Q9H9J4)
T1 sequence (whole entry): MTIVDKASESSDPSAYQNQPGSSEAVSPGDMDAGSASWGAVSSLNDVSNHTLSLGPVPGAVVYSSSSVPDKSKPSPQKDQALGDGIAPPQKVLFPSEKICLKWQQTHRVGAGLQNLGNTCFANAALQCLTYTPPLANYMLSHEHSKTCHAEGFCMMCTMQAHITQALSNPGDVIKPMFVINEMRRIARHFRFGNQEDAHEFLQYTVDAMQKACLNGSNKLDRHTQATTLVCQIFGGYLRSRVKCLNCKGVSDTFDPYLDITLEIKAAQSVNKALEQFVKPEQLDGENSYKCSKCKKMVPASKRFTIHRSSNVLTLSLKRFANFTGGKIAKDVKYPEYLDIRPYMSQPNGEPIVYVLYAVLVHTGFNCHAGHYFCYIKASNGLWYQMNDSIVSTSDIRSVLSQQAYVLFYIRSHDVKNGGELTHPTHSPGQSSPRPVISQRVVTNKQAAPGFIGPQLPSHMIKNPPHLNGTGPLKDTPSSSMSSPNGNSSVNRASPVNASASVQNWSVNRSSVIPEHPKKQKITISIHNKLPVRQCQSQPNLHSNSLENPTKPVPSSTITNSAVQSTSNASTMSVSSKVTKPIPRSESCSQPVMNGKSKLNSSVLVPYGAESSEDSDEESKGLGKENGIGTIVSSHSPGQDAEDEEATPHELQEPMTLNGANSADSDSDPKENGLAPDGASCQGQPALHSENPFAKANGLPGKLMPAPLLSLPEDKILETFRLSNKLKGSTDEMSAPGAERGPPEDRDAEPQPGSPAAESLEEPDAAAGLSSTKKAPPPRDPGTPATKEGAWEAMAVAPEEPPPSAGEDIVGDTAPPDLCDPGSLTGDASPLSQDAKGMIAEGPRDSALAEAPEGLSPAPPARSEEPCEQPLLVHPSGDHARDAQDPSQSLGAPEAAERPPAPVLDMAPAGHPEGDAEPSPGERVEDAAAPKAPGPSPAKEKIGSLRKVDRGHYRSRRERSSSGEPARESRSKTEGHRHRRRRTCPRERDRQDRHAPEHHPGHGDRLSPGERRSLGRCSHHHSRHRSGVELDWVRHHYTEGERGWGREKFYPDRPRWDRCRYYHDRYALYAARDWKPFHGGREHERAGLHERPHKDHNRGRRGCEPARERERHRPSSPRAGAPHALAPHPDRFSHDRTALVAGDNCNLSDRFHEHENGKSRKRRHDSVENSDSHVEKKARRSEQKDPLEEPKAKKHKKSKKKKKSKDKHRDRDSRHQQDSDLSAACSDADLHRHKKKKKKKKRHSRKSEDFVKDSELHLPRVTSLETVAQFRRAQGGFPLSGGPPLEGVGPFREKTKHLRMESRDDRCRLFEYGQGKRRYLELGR
Outline: (§1)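 HEK293T lysate in Tris/CHAPS/IGEPAL buffer with protease inhibitors (495 µg per sample) was given fragment at 200 µM or vehicle for 3 h, in triplicate. It then received Biotin-Ahx-Ub-VS at 0.5 µM final for 1 h. Labelled DUBs were NeutrAvidin-enriched, digested with LysC and trypsin, and run by diaPASEF LC-MS/MS. Values are average log2 fragment/vehicle ratios by unpaired t-test on global-median-normalised Spectronaut quantities of proteins with ≥2 unique peptides.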

[2] = molecular target: USP46 (UniProt P62068)
Chain of USP46 (P62068 whole entry): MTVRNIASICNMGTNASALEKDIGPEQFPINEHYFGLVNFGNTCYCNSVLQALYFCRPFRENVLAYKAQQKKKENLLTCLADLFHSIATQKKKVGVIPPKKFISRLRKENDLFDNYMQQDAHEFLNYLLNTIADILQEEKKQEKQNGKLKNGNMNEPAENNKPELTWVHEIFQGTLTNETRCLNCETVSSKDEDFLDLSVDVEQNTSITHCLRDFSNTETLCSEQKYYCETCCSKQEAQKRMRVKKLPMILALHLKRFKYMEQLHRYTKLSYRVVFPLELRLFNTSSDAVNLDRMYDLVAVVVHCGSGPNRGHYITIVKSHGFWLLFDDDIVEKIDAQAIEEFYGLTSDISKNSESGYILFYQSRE
Outline: as §1

[3] = molecular target: T2, USP47 (UniProt Q96K76)
T2 sequence (whole entry): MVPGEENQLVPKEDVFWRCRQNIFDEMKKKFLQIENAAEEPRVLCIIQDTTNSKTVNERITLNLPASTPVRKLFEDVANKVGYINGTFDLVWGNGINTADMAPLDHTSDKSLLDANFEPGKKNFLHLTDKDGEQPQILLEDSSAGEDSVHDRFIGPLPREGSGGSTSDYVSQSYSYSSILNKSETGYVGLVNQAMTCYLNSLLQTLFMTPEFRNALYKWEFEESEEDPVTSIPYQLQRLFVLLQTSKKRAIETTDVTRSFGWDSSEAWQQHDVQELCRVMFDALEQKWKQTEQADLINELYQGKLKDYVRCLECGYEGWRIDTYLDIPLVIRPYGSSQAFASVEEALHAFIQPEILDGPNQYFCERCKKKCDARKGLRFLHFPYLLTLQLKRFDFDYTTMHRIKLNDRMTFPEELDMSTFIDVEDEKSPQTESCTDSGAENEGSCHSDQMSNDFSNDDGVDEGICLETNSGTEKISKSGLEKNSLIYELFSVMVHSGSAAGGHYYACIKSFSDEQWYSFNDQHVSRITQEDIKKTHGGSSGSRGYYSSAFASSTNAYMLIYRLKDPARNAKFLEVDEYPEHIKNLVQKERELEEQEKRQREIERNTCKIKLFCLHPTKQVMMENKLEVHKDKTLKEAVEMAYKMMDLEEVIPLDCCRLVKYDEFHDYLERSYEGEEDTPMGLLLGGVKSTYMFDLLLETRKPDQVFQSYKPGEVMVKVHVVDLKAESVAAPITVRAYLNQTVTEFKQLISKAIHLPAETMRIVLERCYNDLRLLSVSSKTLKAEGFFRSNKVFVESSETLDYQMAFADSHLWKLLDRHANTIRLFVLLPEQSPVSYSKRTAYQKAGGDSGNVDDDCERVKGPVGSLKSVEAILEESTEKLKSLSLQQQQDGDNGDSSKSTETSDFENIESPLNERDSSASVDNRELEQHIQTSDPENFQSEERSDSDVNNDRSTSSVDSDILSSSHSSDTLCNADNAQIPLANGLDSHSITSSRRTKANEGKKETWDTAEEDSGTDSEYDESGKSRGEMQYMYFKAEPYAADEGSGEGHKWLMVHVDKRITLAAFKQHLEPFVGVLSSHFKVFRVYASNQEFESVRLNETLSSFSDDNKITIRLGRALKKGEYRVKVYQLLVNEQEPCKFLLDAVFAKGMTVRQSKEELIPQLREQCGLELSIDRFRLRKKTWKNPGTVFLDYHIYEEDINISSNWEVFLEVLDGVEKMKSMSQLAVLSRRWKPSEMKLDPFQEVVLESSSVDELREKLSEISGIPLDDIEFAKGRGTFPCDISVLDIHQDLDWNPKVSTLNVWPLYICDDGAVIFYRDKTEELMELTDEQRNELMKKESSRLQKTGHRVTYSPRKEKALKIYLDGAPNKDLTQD
Outline: as §1

[4] = molecular target: T3, USP48 (UniProt Q86UV5)
T3 sequence (whole entry): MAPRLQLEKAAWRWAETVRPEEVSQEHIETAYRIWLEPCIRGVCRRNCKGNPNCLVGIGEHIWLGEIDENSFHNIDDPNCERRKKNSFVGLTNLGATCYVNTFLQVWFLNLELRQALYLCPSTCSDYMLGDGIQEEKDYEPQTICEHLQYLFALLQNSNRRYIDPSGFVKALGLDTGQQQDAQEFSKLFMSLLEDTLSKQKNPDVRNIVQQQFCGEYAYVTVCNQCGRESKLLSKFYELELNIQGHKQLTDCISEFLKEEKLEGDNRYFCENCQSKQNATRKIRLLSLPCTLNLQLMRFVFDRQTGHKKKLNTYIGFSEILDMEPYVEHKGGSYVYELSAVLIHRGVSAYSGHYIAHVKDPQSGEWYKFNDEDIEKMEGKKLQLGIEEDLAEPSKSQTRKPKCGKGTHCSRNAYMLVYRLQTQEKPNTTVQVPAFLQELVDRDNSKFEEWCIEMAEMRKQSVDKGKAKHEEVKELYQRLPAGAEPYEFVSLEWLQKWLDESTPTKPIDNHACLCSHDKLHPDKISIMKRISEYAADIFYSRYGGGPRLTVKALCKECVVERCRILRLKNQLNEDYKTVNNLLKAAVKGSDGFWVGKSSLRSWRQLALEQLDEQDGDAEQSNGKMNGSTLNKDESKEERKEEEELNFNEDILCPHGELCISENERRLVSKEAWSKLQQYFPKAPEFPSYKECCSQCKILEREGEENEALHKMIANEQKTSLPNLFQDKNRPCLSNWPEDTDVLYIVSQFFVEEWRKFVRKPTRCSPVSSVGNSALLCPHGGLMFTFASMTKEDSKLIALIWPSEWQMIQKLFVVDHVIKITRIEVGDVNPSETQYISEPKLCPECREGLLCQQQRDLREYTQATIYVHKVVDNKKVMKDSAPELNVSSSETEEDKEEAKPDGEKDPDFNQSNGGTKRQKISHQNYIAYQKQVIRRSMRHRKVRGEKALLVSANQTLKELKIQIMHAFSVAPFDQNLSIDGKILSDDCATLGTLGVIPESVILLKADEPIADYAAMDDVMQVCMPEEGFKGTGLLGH
Outline: as §1

[5] = molecular target: T4, USP5 (UniProt P45974)
T4 sequence (whole entry): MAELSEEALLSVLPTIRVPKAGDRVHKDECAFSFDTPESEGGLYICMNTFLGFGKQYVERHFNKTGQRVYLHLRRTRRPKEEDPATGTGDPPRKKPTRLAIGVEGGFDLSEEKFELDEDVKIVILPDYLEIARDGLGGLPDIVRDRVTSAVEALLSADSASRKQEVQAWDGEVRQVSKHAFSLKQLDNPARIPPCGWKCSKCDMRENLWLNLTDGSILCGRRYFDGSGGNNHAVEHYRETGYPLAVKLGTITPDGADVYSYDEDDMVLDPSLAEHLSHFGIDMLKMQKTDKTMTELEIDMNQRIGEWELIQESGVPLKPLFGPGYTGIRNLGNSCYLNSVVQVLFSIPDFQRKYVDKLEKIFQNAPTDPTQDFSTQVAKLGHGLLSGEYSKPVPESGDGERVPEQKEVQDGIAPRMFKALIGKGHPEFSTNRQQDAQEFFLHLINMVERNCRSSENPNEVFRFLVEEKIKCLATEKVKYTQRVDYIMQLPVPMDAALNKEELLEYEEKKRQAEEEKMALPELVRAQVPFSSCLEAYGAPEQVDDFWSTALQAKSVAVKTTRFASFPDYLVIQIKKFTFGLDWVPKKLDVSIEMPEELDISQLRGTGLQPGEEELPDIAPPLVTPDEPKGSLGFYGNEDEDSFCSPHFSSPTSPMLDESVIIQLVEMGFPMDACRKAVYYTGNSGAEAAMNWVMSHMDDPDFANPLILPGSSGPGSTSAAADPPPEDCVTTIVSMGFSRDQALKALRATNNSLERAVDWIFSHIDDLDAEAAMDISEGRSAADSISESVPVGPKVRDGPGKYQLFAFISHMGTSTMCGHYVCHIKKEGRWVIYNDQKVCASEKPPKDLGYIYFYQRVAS
Outline: as §1

[6] = molecular target: USP54 (UniProt Q70EL1)
Chain of USP54 (Q70EL1 whole entry): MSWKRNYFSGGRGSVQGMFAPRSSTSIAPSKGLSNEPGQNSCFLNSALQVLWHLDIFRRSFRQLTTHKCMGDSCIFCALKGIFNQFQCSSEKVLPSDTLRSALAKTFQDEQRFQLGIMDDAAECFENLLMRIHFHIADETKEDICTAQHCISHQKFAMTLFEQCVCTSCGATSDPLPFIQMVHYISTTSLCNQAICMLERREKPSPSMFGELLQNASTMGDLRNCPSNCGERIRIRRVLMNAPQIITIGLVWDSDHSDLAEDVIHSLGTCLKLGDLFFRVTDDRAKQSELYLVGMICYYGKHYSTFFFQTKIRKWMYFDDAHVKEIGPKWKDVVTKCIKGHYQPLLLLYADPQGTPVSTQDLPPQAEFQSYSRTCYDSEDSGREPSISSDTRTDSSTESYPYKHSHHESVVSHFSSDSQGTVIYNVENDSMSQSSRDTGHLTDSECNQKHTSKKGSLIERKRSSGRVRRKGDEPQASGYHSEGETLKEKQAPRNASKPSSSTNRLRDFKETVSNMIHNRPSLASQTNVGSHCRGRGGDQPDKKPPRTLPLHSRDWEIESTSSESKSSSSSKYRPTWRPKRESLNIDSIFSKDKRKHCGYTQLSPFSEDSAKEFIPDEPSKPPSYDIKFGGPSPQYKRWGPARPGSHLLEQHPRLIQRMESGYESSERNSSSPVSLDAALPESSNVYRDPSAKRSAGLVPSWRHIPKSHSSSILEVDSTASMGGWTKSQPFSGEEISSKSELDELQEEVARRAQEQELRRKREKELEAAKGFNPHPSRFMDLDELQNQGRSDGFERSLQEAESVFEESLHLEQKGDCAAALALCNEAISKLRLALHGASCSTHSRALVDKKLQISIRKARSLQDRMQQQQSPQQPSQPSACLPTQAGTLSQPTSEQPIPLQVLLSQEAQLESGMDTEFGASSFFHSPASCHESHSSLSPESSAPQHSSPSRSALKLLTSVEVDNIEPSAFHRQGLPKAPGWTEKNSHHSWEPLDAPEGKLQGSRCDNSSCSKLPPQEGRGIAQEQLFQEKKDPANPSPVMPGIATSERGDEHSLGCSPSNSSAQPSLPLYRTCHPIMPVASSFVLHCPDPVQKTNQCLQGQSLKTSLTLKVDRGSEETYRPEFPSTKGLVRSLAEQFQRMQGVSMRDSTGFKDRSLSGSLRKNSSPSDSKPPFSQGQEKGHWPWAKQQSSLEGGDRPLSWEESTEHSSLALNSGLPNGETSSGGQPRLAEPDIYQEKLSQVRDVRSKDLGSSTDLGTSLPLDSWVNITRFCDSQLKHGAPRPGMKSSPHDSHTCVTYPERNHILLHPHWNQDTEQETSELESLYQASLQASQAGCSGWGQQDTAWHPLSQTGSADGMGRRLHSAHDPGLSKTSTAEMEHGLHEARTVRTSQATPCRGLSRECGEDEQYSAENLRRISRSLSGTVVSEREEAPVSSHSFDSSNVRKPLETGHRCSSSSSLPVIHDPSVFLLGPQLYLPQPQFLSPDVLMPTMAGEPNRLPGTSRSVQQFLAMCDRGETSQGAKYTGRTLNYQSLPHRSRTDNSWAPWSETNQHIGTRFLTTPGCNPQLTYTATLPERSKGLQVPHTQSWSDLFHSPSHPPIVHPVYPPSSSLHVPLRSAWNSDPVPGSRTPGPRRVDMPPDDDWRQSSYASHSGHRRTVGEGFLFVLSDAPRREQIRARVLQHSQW
Outline: as §1

[7] = molecular target: USP7 (UniProt Q93009)
Chain of USP7 (Q93009 whole entry, looked up): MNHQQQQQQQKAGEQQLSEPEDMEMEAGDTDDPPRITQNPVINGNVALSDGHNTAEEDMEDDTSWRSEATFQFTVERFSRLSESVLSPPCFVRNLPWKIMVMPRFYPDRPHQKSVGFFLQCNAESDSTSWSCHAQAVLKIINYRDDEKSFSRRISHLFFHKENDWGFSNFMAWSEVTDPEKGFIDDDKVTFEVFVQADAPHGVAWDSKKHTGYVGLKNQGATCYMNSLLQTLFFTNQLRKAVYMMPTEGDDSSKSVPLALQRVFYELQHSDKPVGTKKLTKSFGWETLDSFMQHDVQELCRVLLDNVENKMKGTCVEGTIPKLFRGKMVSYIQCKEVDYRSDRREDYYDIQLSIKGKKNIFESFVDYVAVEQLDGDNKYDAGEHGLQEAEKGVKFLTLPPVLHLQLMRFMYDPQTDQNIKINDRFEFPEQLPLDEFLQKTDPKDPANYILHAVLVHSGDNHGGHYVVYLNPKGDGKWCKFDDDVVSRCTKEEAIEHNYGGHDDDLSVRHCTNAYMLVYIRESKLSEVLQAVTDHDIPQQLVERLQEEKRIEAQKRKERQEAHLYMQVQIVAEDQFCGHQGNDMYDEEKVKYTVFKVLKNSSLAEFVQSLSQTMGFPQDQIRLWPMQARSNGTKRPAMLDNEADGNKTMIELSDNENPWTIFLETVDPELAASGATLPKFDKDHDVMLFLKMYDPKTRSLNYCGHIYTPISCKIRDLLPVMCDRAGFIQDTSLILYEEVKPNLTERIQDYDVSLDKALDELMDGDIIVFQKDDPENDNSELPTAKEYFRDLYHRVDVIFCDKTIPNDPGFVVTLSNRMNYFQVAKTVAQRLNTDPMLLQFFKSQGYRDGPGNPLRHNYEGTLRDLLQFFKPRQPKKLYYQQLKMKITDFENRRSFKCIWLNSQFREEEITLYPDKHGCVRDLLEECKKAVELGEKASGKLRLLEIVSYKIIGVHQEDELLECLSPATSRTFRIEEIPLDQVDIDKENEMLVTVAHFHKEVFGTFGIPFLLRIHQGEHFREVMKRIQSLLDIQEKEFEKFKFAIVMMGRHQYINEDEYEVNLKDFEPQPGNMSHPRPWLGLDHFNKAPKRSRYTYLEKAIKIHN
Outline: as §1

[8] = molecular target: T5, USP8 (UniProt P40818)
T5 sequence (whole entry): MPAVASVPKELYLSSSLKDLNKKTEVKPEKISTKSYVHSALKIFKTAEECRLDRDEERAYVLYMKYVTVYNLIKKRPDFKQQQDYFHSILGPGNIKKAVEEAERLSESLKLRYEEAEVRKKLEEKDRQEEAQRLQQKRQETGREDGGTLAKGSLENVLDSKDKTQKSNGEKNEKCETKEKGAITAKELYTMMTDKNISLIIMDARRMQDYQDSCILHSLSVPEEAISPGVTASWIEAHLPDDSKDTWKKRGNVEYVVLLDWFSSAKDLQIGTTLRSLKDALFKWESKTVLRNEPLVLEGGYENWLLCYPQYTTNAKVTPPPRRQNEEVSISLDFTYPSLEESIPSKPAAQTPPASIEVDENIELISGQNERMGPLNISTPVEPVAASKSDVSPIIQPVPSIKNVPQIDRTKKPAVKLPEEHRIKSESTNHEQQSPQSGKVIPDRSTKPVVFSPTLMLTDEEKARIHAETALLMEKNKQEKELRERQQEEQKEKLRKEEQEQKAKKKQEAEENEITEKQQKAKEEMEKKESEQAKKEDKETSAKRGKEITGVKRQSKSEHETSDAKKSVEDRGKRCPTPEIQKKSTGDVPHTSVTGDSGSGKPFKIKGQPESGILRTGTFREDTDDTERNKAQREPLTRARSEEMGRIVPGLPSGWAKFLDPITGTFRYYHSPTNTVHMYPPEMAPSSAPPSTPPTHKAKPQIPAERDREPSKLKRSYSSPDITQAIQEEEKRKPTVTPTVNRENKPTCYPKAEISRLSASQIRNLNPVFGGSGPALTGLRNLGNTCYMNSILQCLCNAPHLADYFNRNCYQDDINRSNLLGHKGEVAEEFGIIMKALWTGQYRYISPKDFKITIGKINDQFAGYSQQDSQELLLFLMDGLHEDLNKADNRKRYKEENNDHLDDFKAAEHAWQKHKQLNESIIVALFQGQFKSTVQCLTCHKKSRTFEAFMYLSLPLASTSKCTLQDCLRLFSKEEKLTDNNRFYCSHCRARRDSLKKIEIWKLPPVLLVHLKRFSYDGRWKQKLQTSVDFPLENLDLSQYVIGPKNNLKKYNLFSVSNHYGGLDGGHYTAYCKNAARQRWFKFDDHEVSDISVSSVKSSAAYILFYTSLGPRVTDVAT
Outline: as §1

Measured: log2 ratio of Biotin-Ahx-Ub-VS probe labelling

Cl.Cn1cnc2cc(CNC(=O)CCl)ccc21
inactive: [1] 0.00921 | [2] -0.0392 | [3] -0.0799 | [4] 0.192 | [5] -0.445 | [6] -0.109 | [7] -0.083 | [8] -0.103
